T cruzi growth-1: T. cruzi intracellular proliferation inhibitors, primary screen, cell-based, beta-gal Tulahuen parasites, NIH3T3 host, luminescence | inhibition, % at 8.34 µM | 77,000 compounds, 5.9% hits | T. cruzi beta-gal in NIH3T3, GalScreen luminescence, 90 h | AID 624255, 2012;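 active = mean inhibition above about 93%, with at least 55% of replicates each passing it, limit read from the data, passing the limit was not always enough; inconclusive = only one of those two conditions holds; inactive = neither condition holds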
Pf Dd2 inh: P. falciparum Dd2 growth inhibitors, primary screen, SYBR Green fluorescence, single dose replicates; 72 h; hits give low values; activity change, % at 10 µM; 94,000 compounds, 2.3% hits; AID 1159554, 2015; in the data active = activity change below about -80%; inconclusive = no clear call, values can overlap the other calls
C diff HTS: C. difficile growth inhibitors, primary screen, HTS; AID 1259249, 2017; 86,000 compounds, 0.25% hits; growth activity, negative = inhibition, % at 16 µg/mL (by protocol); Clostridium difficile clinical isolate growth, OD600, 24 h; hits give low values;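 active = mean growth activity at or below -80% and every replicate also at or below -80%; inconclusive = mean at or below -80% but some replicate above -80%; inactive = mean growth activity above -80%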;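 also: 0% = DMSO wells and -100% = levofloxacin 16 µg/mL wells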
T cruzi growth-2: T. cruzi intracellular proliferation inhibitors, confirmation, cell-based, NIH3T3 host, beta-gal parasite, luminescence, cherry-pick; inhibition, % at 8.35 µM; shares compounds with T cruzi growth-1; 5,600 compounds, 72% hits; T. cruzi beta-gal in NIH3T3, GalScreen luminescence, 90 h;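 active = mean replicate inhibition above about 95% and at least 55% of replicates individually reaching it, limit read from the data; inconclusive = only one of the two criteria is met; inactive = neither criterion is met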
T cruzi growth-3: inhibitors of intracellular T. cruzi replication, confirmation, NIH3T3 host cells, beta-gal parasites, cherry-pick, set 2. AID 651740, 2012. shares compounds with T cruzi growth-1. T. cruzi beta-gal in NIH3T3, GalScreen luminescence, 90 h. inhibition, % at 2.09 µM. 5,600 compounds, 21% hits;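 active = mean inhibition above about 95%, with at least 55% of replicates also reaching it, limit read from the data; inconclusive = meets just one of the two conditions; inactive = meets neither condition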;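 also: plate controls were neutral control median for no effect and positive control median for full effect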
NIH3T3 tox: cytotoxicity in mouse NIH/3T3 fibroblasts, confirmation, cytotoxicity control for T. cruzi proliferation inhibitor project, cell-based, cherry-pick, single point; shares compounds with T cruzi growth-1; cytotoxicity (signal decrease), % at 8.35 µM; NIH/3T3 viability, CellTiter-Glo ATP luminescence, 90 h; AID 651742, 2012; 5,600 compounds, 14% hits;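 active = mean signal decrease across replicates above about 35% based on untreated-well scatter, with enough replicates individually passing, limit read from the data; inconclusive = no rule stated though some were filed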;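 also: 0% = median of neutral control wells and 100% = median of positive control wells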
3T3 cytotox 2: NIH/3T3 fibroblast cytotoxicity, confirmation, cytotoxicity control, cell-based, cherry-pick, single point, set 2 | shares compounds with T cruzi growth-1 | NIH/3T3 viability, CellTiter-Glo ATP luminescence, 90 h | inhibition, % at 24.9 µM | 5,600 compounds, 56% hits;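 active = mean loss of cell viability signal at or above a set limit, and enough replicates individually reaching it; inconclusive = meets only the mean limit or only the replicate share; inactive = meets neither condition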;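 also: 0% = median of neutral control wells and 100% = median of positive control wells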
Starred values were filed as active, the others as inactive; ? = inconclusive; . = no result shown. Only some compounds are listed: those with a hit (about 6.7% of all), similar ones and a draw of the others.

SMILES	T cruzi growth-1	Pf Dd2 inh	C diff HTS	T cruzi growth-2	T cruzi growth-3	NIH3T3 tox	3T3 cytotox 2
Cc1cccc(S(=O)(=O)N2CCCCN3[C@H](CO)[C@@H](c4ccc(C#C[C@H](C)O)cc4)[C@H]3C2)c1	?	-24	7	80	25	9	33*
O=C(C[C@@H]1C[C@H]2c3cc(NS(=O)(=O)c4ccc(F)cc4)ccc3O[C@H]2[C@@H](CO)O1)NCc1ccc(Oc2ccccc2)cc1	115*	-16	.	?	54	37*	67*
CO[C@@H]1CN(C)C(=O)c2ccc(NC(=O)c3cnccn3)cc2OC[C@@H](C)N(CCc2ccccc2)C[C@H]1C	66	-61	.	.	.	.	.
C[C@@H]1CN([C@@H](C)CO)C(=O)CCCn2cc(nn2)CO[C@H]1CN(C)Cc1ccccc1	121*	13	6	-101	-67	-24	-13
COCC(=O)N1CCC2(CC1)CN(C(=O)COC)[C@H](CO)c1c2c2ccc(OC)cc2n1C	.	-3	-5	.	.	.	.
CC(C)CC#Cc1ccc2c(c1)O[C@H](CN(C)C(=O)Nc1ccccc1)[C@@H](C)CN([C@@H](C)CO)S2(=O)=O	125*	-59	3	105*	?	11	101*
C/C=C/c1cnc2c(c1)C(=O)N([C@H](C)CO)C[C@@H](C)[C@H](CN(C)C(=O)Nc1ccccc1F)O2	4	11	-1	.	.	.	.
COc1ccc2c3c([nH]c2c1)[C@@H](CO)N(Cc1ccncc1)CC31CN(Cc2ccc(-c3ccccn3)cc2)C1	.	?	4	.	.	.	.
CS(=O)(=O)Nc1ccc2c(c1)[C@H]1C[C@H](CC(=O)NC3CCCCC3)O[C@@H](CO)[C@H]1O2	-16	14	.	.	.	.	.
Cc1noc(C)c1NC(=O)N(C)C[C@@H]1OCCCC[C@@H](C)Oc2ccc(NC(=O)C3CCCCC3)cc2C(=O)N([C@@H](C)CO)C[C@@H]1C	39	22	3	.	.	.	.
C/C=C/c1cnc2c(c1)C(=O)N([C@H](C)CO)C[C@H](C)[C@H](CN(C)S(=O)(=O)c1ccc(OC)cc1)O2	19	-24	4	.	.	.	.
C[C@@H]1CCCCO[C@@H](CN(C)S(=O)(=O)c2ccc(F)cc2)[C@@H](C)CN([C@@H](C)CO)C(=O)c2cc(NS(=O)(=O)c3ccccc3)ccc2O1	51	-55	10	.	.	.	.
C[C@@H]1CN([C@H](C)CO)C(=O)Cc2cc(NC(=O)Nc3cccc4ccccc34)ccc2O[C@@H]1CN(C)Cc1ccc(-c2ccccc2)cc1	98*	6	11	112*	62	19	?
O=S(=O)(c1ccccc1F)N1CC[C@@H]2[C@H](CO)Nc3ccc(-c4ccccc4F)cc3[C@@H]21	45	8	7	.	.	.	.
COc1cccc(S(=O)(=O)N2CCCCN3[C@H](C2)[C@@H](c2ccc(C#CC4CC4)cc2)[C@@H]3CO)c1	121*	4	-2	93	93	4	?
Cc1noc(C)c1S(=O)(=O)N(C)C[C@@H]1OCCCC[C@@H](C)Oc2ccc(NC(=O)NC3CCCCC3)cc2C(=O)N([C@@H](C)CO)C[C@@H]1C	5	-70	7	.	.	.	.
COc1ccccc1NC(=O)N1C[C@@H]2[C@H](c3ccccc31)[C@@H](CO)N2C(=O)c1ccccc1	24	-1	-11	.	.	.	.
C[C@@H]1CCCCO[C@H](CN(C)S(=O)(=O)c2cccs2)[C@@H](C)CN([C@H](C)CO)C(=O)c2cc(NC(=O)NC3CCCCC3)ccc2O1	28	-46	5	.	.	.	.
C[C@@H]1CN([C@@H](C)CO)C(=O)c2c(c3ccccc3n2C)-c2ccccc2CO[C@H]1CN(C)S(=O)(=O)c1ccsc1	?	-64	4	108*	54	6	47*
C[C@@H]1CN([C@H](C)CO)S(=O)(=O)c2ccc(C#CC3CC3)cc2O[C@H]1CN(C)Cc1ccncc1	86	-52	3	.	.	.	.
Cc1ccccc1S(=O)(=O)N1CCCCN2[C@H](CO)[C@H](c3ccc(-c4cccnc4)cc3)[C@H]2C1	100*	-56	21	108*	80	29	80*
Cc1cccc(S(=O)(=O)N2CCCCN3[C@H](CO)[C@@H](c4ccc(C#C[C@H](C)O)cc4)[C@@H]3C2)c1	80	-33	2	.	.	.	.
C[C@H]1CN([C@@H](C)CO)C(=O)c2cc(NC(=O)NC3CCCCC3)ccc2O[C@@H]1CN(C)Cc1ccc(Cl)c(Cl)c1	50	13	-9	.	.	.	.
C[C@@H]1CN([C@H](C)CO)S(=O)(=O)c2ccc(C#CCN(C)C)cc2O[C@H]1CN(C)Cc1cccnc1	96*	-28	1	101*	93	25	42*
CC(=O)N(C)C[C@H]1Oc2ncc(C#C[C@H](C)O)cc2C(=O)N([C@@H](C)CO)C[C@@H]1C	-1	19	-1	.	.	.	.
SMILES	T cruzi growth-1	Pf Dd2 inh	C diff HTS	T cruzi growth-2	T cruzi growth-3	NIH3T3 tox	3T3 cytotox 2
C[C@@H]1CCCCO[C@@H](CN(C)C(=O)Nc2cccc3ccccc23)[C@@H](C)CN([C@H](C)CO)C(=O)c2cc(NC(=O)Nc3cccc4ccccc34)ccc2O1	-21	-51	.	.	.	.	.
COc1ccc(S(=O)(=O)Nc2ccc3c(c2)CC(=O)N([C@@H](C)CO)C[C@H](C)[C@H](CN(C)S(=O)(=O)c2cn(C)cn2)O3)cc1	-8	9	-2	.	.	.	.
COCC#Cc1ccc([C@H]2[C@H]3CN(C(=O)C4CC4)CC(=O)N3[C@H]2CO)cc1	.	-35	-5	.	.	.	.
COc1ccc(NC(=O)Nc2ccc3c(c2)C(=O)N([C@H](C)CO)C[C@H](C)[C@@H](CN(C)CC2CCCCC2)OCCCC[C@H](C)O3)cc1	96*	-71	0	105*	112*	24	105*
C[C@@H]1CN([C@H](C)CO)C(=O)c2cc(NC(=O)Nc3ccccc3)ccc2O[C@H]1CN(C)C(=O)Nc1ccc2c(c1)OCO2	18	28	.	.	.	.	.
N#Cc1cccc(-c2ccc([C@H]3[C@H]4CN(C(=O)Nc5ccc(F)cc5)CCCCN4[C@H]3CO)cc2)c1	100*	7	13	101*	31	5	15
COc1ccc(NC(=O)N(C)C[C@@H]2Oc3c(NS(=O)(=O)c4ccc(F)cc4)cccc3C(=O)N([C@@H](C)CO)C[C@@H]2C)cc1	-8	-25	12	.	.	.	.

Bioassay records: PubChem BioAssay, Broad Institute
